# Experimental data as given in PubChem BioAssay AID540303 (National Center for Advancing Translational Sciences (NCATS), 2011).
# Among all 330,000 compounds or so, about 1,000 (0.3%) were called active. Where a call stands in place of a potency, no number is given. Not shown: some 3% with an inconclusive outcome. Calls follow the shape of the dose curve; as a rule, active = well fitted inhibition curve with a large enough effect; inconclusive = small, poorly fitted or top-dose-only effect; inactive = no such curve, though single readings can be large or run the other way; tested in mouse RAW 264.7 cells. Many of the other results were omitted from the sample, so actives are more common in it than they were.
# Assay: qHTS for Inhibitors of Cell Surface uPA Generation; also: nearly all actives have a fitted effect of over 55% in size
# Conditions: cell surface uPA generation assay; series mostly up to 38.3 µM
# Text: The overall objective of this project is to perform a quantitative high throughput screen (qHTS) to identify novel compounds that inhibit the generation of cell surface urokinase activity. The urokinase plasminogen activator (uPA) is one of the two primary endogenous systems that mediate plasminogen activation into plasmin. Members of this system, including uPA and its receptor (uPAR), are overexpressed in several malignant tumors. This system plays a major role in adhesion, migration, invasion and metastasis of cancer cells. Small molecule inhibitors of the uPA system will serve as probes to understand the molecular mechanisms of the uPA cascade and better understanding the microenvironmental circumstances that facilitate the activation of plasminogen by uPA, and finally may provide novel candidate agents for anticancer drug therapy.
# […] […] Upon inhibition of the uPA activation cascade, the subsequent cell surface uPA activity-dependent translocation of LF into the cytoplasm is inhibited. ATP-Lite is used to measure intracellular ATP concentrations, which remain increased if LF entry into the cytoplasm is inhibited. This validation assay was performed using a small set of validation compounds.
# NIH Chemical Genomics Center [NCGC]
# NIH Molecular Libraries Probe Centers Network [MLPCN]
# Assay Submitter (PI): Thomas Bugge, National Institute of Dental and Craniofacial Research, NIH
# Cultured RAW 264.7 were dispensed into 1536-well clear bottom, white walled tissue culture plates at a density of 4000 cells/well and were incubated overnight (12-16 h) at 37 C in a 5% CO2 incubator. Serially diluted compounds in 23 nl DMSO were added to cells. […] Compound and reagent-treated plates were incubated for 24 h at 37 C in a 5% CO2 incubator. Perkin Elmer ATPlitetrade mark 1 step (3 ul) was then added to each well. Luminescence was detected using a Perkin Elmer ViewLuxtrade mark plate reader.
# 1.Dispensing RAW 264.7 cells into 1536-well, white walled tissue culture plates at a density of 4000 cells/well (4 uL).
# 2.Incubation at 37 C in a 5% CO2 incubator overnight.
# 3.Serially diluting compounds (1:5 serial dilution; 0.0024 uM to […] final concentration) in 23 nl DMSO.
# 5.Incubating the compound and reagent-treated plates for 24 hours at 37 C in a 5% CO2 incubator.
# 6.Adding ATP-Lite (3 ul).
# 7.Reading plates by ViewLux with an exposure length of 5 seconds.
# Potency is read from the fitted curve at half-maximal effect.
row,SMILES,Potency
1,CCOc1ccc(-c2cc(C)[n+](CCN(CC)CC)c(-c3ccc(OCC)cc3)c2)cc1,3.55 µM (active)
2,CC(=O)OC1C2(CC3N4C(=O)C5(CO)SSC4(CC31O)C(=O)N5C)OC(C)C(C)(C)C2=O (stereo not given),inactive
3,CC1C(=O)OC2CCN3CC=C(COC(=O)C(C)(O)C1(C)O)C23 (stereo not given),inactive
4,CC12CCC3C(CCC4CC(=O)CCC43C)C1CC(=NO)C2=O (stereo not given),inactive
5,Cc1cc(C)c2c(c1)NP(=S)(c1ccccc1)N2 (stereo not given),inactive
6,CC1(c2cccc([N+](=O)[O-])c2)CC(C)(C)N(C(=O)c2ccccc2)c2ccccc21 (stereo not given),inactive
7,CCOC(=O)C1(c2ccccc2)CCN(CC(O)c2ccc(NC(C)=O)cc2)CC1 (stereo not given),inactive
8,C=C(C)C1(CCCC)C(=O)NC(=S)NC1=O,inactive
9,CC1=CC(=Cc2sc3ccccc3[n+]2C)C=C(C)O1,5.01 µM (active)
10,CC1CCCN1CCC(C(N)=O)(c1ccccc1)c1ccccc1 (stereo not given),inactive
